{"source": "PubChem BioAssay AID488815", "about": "(Broad Institute, 2010)", "note": "Entries with a potency or affinity are not part of this list. Results filed as inconclusive are left out. Active and inactive are the calls of the source. How the calls were made is not given here.", "data": [{"biological_target": "CAAX prenyl protease 1 (Saccharomyces cerevisiae (strain ATCC 204508 / S288c)) (UniProt P47154)", "sequence (P47154 whole entry, looked up)": "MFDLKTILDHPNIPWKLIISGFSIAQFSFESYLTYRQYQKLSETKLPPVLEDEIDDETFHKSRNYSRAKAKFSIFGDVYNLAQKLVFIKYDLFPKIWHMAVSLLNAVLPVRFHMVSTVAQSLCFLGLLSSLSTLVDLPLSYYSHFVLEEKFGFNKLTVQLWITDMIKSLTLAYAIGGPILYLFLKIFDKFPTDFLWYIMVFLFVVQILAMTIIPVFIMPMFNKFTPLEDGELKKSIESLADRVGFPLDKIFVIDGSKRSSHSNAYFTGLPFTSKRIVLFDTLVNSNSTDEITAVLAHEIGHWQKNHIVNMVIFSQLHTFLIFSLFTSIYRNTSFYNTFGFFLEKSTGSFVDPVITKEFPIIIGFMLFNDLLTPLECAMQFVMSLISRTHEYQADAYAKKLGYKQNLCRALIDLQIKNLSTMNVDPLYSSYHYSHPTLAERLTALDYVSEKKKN", "assay": "Ste24 protease inhibitors, dose response, biochemical, S. cerevisiae, plate reader, cherry-pick (AID 488815)", "conditions": "yeast Ste24 protease activity; series mostly up to 10 µM", "values": [{"smiles": "O=C(Nc1ncccn1)c1ccc([N+](=O)[O-])cc1", "outcome": "inactive"}, {"smiles": "COc1ccccc1CC(=O)Nc1ccc2c(C)cc(=O)oc2c1", "outcome": "inactive"}, {"smiles": "COc1ccc(Cc2nc3ccc(C(=O)N4CCCC4)cc3o2)cc1", "outcome": "inactive"}, {"smiles": "Cc1ccc(S(=O)(=O)Nc2ccccc2C(=O)NCC2CCCO2)cc1", "note": "(stereo not given)", "outcome": "inactive"}, {"smiles": "CCOc1ccc(N(CC(=O)NC2CC3CCC2C3)S(=O)(=O)c2ccccc2)cc1", "note": "(stereo not given)", "outcome": "inactive"}, {"smiles": "CCOC(=O)c1cc(-c2ccccc2)sc1NC(=O)C(C)Sc1nnnn1C", "note": "(stereo not given)", "outcome": "inactive"}, {"smiles": "CN1C(=O)/C(=C/c2cccc(Cl)c2)Sc2ccc(C(=O)N3CCOCC3)cc21", "outcome": "inactive"}, {"smiles": "Cc1ccccc1OC(C)C(=O)N1CCC(Cc2ccccc2)CC1", "note": "(stereo not given)", "outcome": "inactive"}, {"smiles": "CCN(Cc1ccccc1)S(=O)(=O)c1ccc(C(=O)N(CCCN(C)C)c2nc3c(C)c(C)ccc3s2)cc1", "outcome": "inactive"}, {"smiles": "COc1cccc(/C=N/NC(=O)c2nnn(-c3nonc3N)c2C(C)C)c1OCc1ccc(F)cc1", "outcome": "inactive"}, {"smiles": "O=C(Nc1cc(S(=O)(=O)N2CCOCC2)ccc1N1CCCC1)c1cnccn1", "outcome": "inactive"}, {"smiles": "COc1ccc(C(C(=O)NC2CCCCC2)N(C(=O)c2snc(C(N)=O)c2N)c2ccc(OC)cc2OC)cc1", "note": "(stereo not given)", "outcome": "inactive"}, {"smiles": "NC(=NCCCCCCN=C(N)/N=C(\\N)Nc1ccc(Cl)cc1)/N=C(\\N)Nc1ccc(Cl)cc1", "outcome": "inactive"}, {"smiles": "COc1ccc(OCC(=O)NS(=O)(=O)c2ccc(Cl)cc2)cc1", "outcome": "inactive"}, {"smiles": "COc1ccc(-n2nc(C(=O)NCC(=O)N3CCC(C)CC3)c3ccccc3c2=O)cc1", "outcome": "inactive"}, {"smiles": "CCCCn1c(=O)[nH]c(=O)c2c1nc(-c1ccc(OC)c(Br)c1)n2CC(C)C", "outcome": "inactive"}, {"smiles": "CC(C)CC(=O)NC(=S)Nc1ccc(S(=O)(=O)Nc2nccs2)cc1", "outcome": "inactive"}, {"smiles": "COC(C/C=C/[C@H](O)[C@@H](C)OCc1ccccc1)OC", "outcome": "inactive"}, {"smiles": "CC(C)c1cccc(OCC(=O)Nc2ccc(S(=O)(=O)Nc3ccccn3)cc2)c1", "outcome": "inactive"}, {"smiles": "O=C(Nc1ccc(S(=O)(=O)Nc2ccccc2)cc1)C1COc2ccccc2O1", "note": "(stereo not given)", "outcome": "inactive"}, {"smiles": "Cc1cc(C(=O)N/N=C/c2c3ccccc3cc3ccccc23)n[nH]1", "outcome": "inactive"}, {"smiles": "Cc1cccc(N2C(=O)c3cccc4c(N5CCCCC5)c([N+](=O)[O-])cc(c34)C2=O)c1C", "outcome": "inactive"}, {"smiles": "O=C1CN(C(=O)NCC(=O)N2CCCC2)c2ccccc2N1", "outcome": "inactive"}, {"smiles": "COc1ccccc1NC(=O)CN(c1ccc(C23CC4CC(CC(C4)C2)C3)cc1)S(C)(=O)=O", "outcome": "inactive"}, {"smiles": "Cc1cc2cc(C(=O)N3CCc4c([nH]c5ccccc45)C3c3ccccn3)ccc2o1", "note": "(stereo not given)", "outcome": "inactive"}, {"smiles": "O=c1c(-c2ccccc2)c(O)c2ccccc2n1-c1ccccc1", "outcome": "inactive"}, {"smiles": "CC1CCN(C(=O)c2cc3nc(-c4ccccc4)cc(-c4ccccc4)n3n2)CC1", "outcome": "inactive"}, {"smiles": "Clc1cccc(CN2CCc3c([nH]c4ccccc34)C2)c1Cl", "outcome": "inactive"}, {"smiles": "CCOC(=O)c1c(NC(=O)COc2ccccc2F)sc2c1CC(C)(C)NC2(C)C", "outcome": "inactive"}, {"smiles": "COC(C/C=C/[C@H](O)[C@H](C)OCc1ccccc1)OC", "outcome": "inactive"}, {"smiles": "CCOc1ccc(OCC)c(NC(=O)c2nnn(CC(=O)Nc3cc(C)cc(C)c3)c2N)c1", "outcome": "inactive"}, {"smiles": "c1ccc(Nc2cccc(Nc3ccccc3)n2)cc1", "outcome": "inactive"}, {"smiles": "COc1ccc(Cl)cc1Nc1nc(C)nc2c1oc1ccccc12", "outcome": "inactive"}, {"smiles": "Clc1ccc(CN2CCc3c([nH]c4ccccc34)C2)cc1Cl", "outcome": "inactive"}, {"smiles": "CC(C)C(=O)Nc1cccc(NC(=S)NC(=O)C(c2ccccc2)c2ccccc2)c1", "outcome": "inactive"}, {"smiles": "CCCC(=O)N1CCN(c2ccc(NC(=O)c3cc4ccccc4o3)cc2Cl)CC1", "outcome": "inactive"}, {"smiles": "CN(C(=O)COC(=O)c1cc([N+](=O)[O-])ccc1Sc1ccccc1)C1CCS(=O)(=O)C1", "note": "(stereo not given)", "outcome": "inactive"}, {"smiles": "Cc1cccc(N2CCc3c2nc2ccc(Br)cc2c3N)c1", "outcome": "inactive"}, {"smiles": "CC1CCc2c(sc(NC(=O)COC(=O)c3ccccc3NCc3ccco3)c2C#N)C1", "note": "(stereo not given)", "outcome": "inactive"}, {"smiles": "CCOc1ccc(NC(=O)CCSc2ccc(C)cc2)cc1", "outcome": "inactive"}]}]}
